# G9a inh: blocks human histone lysine methyltransferase G9a. G9a H3K9 monomethylation, AlphaScreen, 2 h. Q96KQ7. 8.8% of 350,000 active. Potency, µM (highest dose often 102 µM), for the others: top-dose activity, negative = inhibition, actives largely listed as inhibitors; further: potency means the concentration at half of the fitted maximal effect; on the % scale 0 is the no-effect control and ±100 the full control effect; nearly all actives have a fitted effect of over 75% in size
# Target sequence (Q96KQ7 913-1193 limits assumed): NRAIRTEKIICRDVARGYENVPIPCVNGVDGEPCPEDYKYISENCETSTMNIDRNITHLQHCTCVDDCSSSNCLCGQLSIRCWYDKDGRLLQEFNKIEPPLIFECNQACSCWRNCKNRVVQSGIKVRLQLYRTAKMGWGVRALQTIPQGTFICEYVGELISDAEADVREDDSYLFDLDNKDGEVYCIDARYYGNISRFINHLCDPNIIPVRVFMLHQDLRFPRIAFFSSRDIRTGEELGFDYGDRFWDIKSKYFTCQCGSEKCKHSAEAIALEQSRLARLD
#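 AlphaScreen detection with an anti-monomethyl H3K9 antibody quantified product after a 2 h room-temperature reaction containing 500 nM biotinylated H3K9 peptide, 20 µM SAM and 20 nM enzyme, which had been preincubated 15 min with compound.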
# Six1-Eya2 blk: inhibitors of human Six1/Eya2 interaction | Q15475+O00167 | AlphaScreen GST-Six1/His-Eya2 binding, biochemical; active compounds read low | activity change, % (test concentration not listed) | 0.56% of 360,000 active; in the data active means activity change below about -65%; inconclusive means mostly about -30% to -63%; further: on the % scale 0 is the no-effect control and ±100 the full control effect
#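 AlphaScreen luminescence read after one hour at 37 °C in darkness. Pin-transferred compounds met GST-Six1 and His-Eya2 protein (5X stock 250 nM/500 nM) plus glutathione donor and Ni-chelate acceptor beads (5X, 50 ug/mL).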
# BAZ2B inh: BAZ2B (human) inhibition. Q9UIF8. AlphaScreen BAZ2B-H3K14Ac peptide displacement. Potency, µM (top dose mostly 114 µM), without a hit: at the highest dose activity change, negative = inhibition, most hits filed as inhibitors. 4.4% of 360,000 active. AID 504333; further: potency means the concentration at half of the fitted maximal effect; on the % scale 0 is the no-effect control and ±100 the full control effect; nearly all actives have a fitted effect of over 60% in size
#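 AlphaScreen luminescence quantifies BAZ2B engagement of H3K14Ac peptide; the protein and biotinylated peptide are both at 50 nM final, buffer PBS pH 7.4 with 0.01% Tween-20, all steps at room temperature.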
# HP1b chromo inh: HP1-beta chromodomain-methylated histone interaction inhibition; 0.56% of 390,000 active; P83916; Potency, µM (doses to about 114 µM), without a hit: top-dose activity change, negative = inhibition, actives largely listed as inhibitors; AlphaScreen HP1-beta / biotin-H3K9me3 peptide binding; AID 540317; further: potency means the concentration at half of the fitted maximal effect; nearly all actives have a fitted effect of over 70% in size
# Target sequence (P83916 whole entry, looked up): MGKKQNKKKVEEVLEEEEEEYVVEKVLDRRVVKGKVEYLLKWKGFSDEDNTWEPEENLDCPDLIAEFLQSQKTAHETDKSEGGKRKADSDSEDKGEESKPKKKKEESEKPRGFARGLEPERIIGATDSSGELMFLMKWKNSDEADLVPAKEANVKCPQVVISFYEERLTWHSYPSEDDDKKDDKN
#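 AlphaScreen: HP1-beta (50 nM) preformed 30 min with biotin-H3(1-18)K9me3 peptide (50 nM) in PBS pH 7.4, 0.01% Tween-20. Compound added for 30 min at RT, then streptavidin donor/nickel chelate acceptor beads (10 ug/mL) for 30 min.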
# CtBP-E1A inh: blocks the CtBP interaction with E1A; AlphaScreen GST-E1A/His-CtBP binding, 1536-well; active compounds read low; activity change, % (test concentration not listed); 0.49% of 340,000 active; AID 651724; in the data active means activity change below about -65%; inconclusive means mostly about -30% to -63%; further: on the % scale 0 is the no-effect control and ±100 the full control effect
#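 GST-E1A and His-tagged CtBP (125 nM each as 5X stock) were preincubated with pin-transferred compound for 2 h at 37 °C in the dark, then glutathione donor and nickel acceptor beads were added for 1 h before AlphaScreen reading.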
# JMJD2A Tudor: blocks the human JMJD2A Tudor domain. Potency, µM (top dose mostly 114 µM), for inactives: at the highest dose activity change, negative = inhibition, most hits filed as inhibitors. AlphaScreen JMJD2A-Tudor / H3K4me3 peptide binding. AID 504339. 4.4% of 390,000 active; further: potency means the concentration at half of the fitted maximal effect; on the % scale 0 is the no-effect control and ±100 the full control effect; nearly all actives have a fitted effect of over 50% in size
# Active calls of the source: *; u = inconclusive; x = not tested or not shown; ! = a repeat was not active; [ ] = another dose, or the depositor's remark. Shown are actives, neighbours in structure and some others; about 10% of the full set was active somewhere. Unless noted, the call rests on the fitted dose curve; in most records, active means well fitted inhibition curve with a large enough effect; inconclusive means small, poorly fitted or top-dose-only effect; inactive means no such curve, though single readings can be large or run the other way.
SMILES,G9a inh,Six1-Eya2 blk,BAZ2B inh,HP1b chromo inh,CtBP-E1A inh,JMJD2A Tudor
Cc1cc(C)cc(-n2ccnc2SCC(=O)Nc2nnc(C)s2)c1,-16%[59 µM],x,-22%,24%[57 µM],x,-19%
COc1ccc(-c2nnc3n2N=C(c2ccc(OC)cc2OC)CS3)cc1,x,x,x,x,x,-29%
COc1ccc(N2CCN(c3ncnc4c3[nH]c3ccccc34)CC2)cc1,13µM*,-26,u,-13%,-21,50µM*
COc1ccc(NC(=O)Nc2cccc(NC(C)=O)c2)c(OC)c1,-4%,0,3%,16%,1,-7%
Cc1ccc2c(c1Br)/C(=N/N1C(=O)c3ccccc3C1=O)C(=O)N2,14%,1,-10%,35%,4,-19%
COC(=O)C=CC(=NNc1ccccc1)c1ccccc1,x,-6,x,-32%,-9,-35%
CCCNC(=O)c1ccc2nc(CCc3ccccc3)oc2c1,9%[59 µM],x,5%,21%[57 µM],x,-28%
CCN(CC)c1ccc(NC(=O)CC2Oc3ccccc3NC2=O)c(C)c1 (centres undefined),10µM*,-8,10%,33%,3,-11%
O=C(O)c1ccc2c(=O)n(-c3ccc(F)cc3)c(=S)[nH]c2c1,u,4,-7%,50%,2,-16%[11.4 µM]
COc1ccc(NC(=O)C(C)Sc2nnc(C3CC3)n2C2CC2)cc1 (centres undefined),-3%[2.33 µM],3,-18%,38%,4,-3%
CCn1c(SCC(=O)c2cc(C)ccc2C)nc2cc(S(=O)(=O)N3CCOCC3)ccc21,25µM*,-19,-9%,20%,-26,-9%
CC1=NN(c2ccccc2)C(=O)/C1=C/C=C/C=C/N(C)C,18µM*,-8,13µM*,u,-25,u
COc1cccc(NC(=O)Cn2c(=O)n(-c3cccc(OC)c3)c(=O)c3c4c(sc32)CCCC4)c1,0%[59 µM],x,1%,27%,x,-6%
N#CC(C#N)=c1ccc2c(c1)N1C3=C(CCCC3)CC3CCCCC31N=2 (centres undefined),2.2µM*,-26,1.8µM*,u,-6,45µM*
Cc1ccc(S(=O)(=O)NC(=O)c2cc(C)n(-c3ccc(N(C)C)cc3)c2C)cc1,45µM*,-3,-35%,-2%,x,-32%
Cc1ccc(NS(=O)(=O)c2cc3c(cc2Cl)NC(=O)CO3)cc1C,x,x,x,x,x,-22%
O=C(Oc1cccc(OC(=O)c2ccco2)c1)c1ccco1,86%,-2,-32%,45%,x,5%
CCOC(=O)C1=C(C)N(CC(C)C)C(=O)/C1=C\c1ccc(OCC(=O)Nc2ccccc2)cc1,50µM*,-3,-37%[57.1 µM],-5%,0,-36%[57.1 µM]
NS(=O)(=O)c1ccc(N/N=C/c2cn(-c3ccccc3)nc2-c2cccs2)cc1,10µM*,-14,3%,-3%,-14,u
CCCCC[C@H](O)/C=C/C=C\C=C\C=C\[C@@H](O)[C@@H](O)CCCC(=O)O,28%[59 µM],x,x,x,x,x
Cc1cc(C)n(CCc2nc(-c3ccc(C)o3)cs2)n1,u,-14,u,u,-8,79µM*
COCCOC(=O)C1=C(C)NC(=O)NC1c1ccco1 (centres undefined),x,-2,u,0%,2,-14%
COc1ccc(S(=O)(=O)CCC(=O)Nc2ccc(OC)cc2OC)cc1,10µM*,0,-14%,23%,-5,-9%
CCN(CC)CCNC(=O)c1ccc2c(=O)n(C3CCCC3)c(=S)[nH]c2c1,20µM*,-13,u,4%,-20,-36%
CCC(Oc1ccccc1)C(=O)Nc1cc(-c2cccc(C)c2)nn1-c1ccccc1 (centres undefined),10%[59 µM],x,18%,53%[57 µM],x,14%
SMILES,G9a inh,Six1-Eya2 blk,BAZ2B inh,HP1b chromo inh,CtBP-E1A inh,JMJD2A Tudor
COc1cc2[nH]c3c(N4CCN(c5ccccn5)CC4)ncnc3c2cc1OC,45µM*,u,u,-9%,-29,-28%
CN1C(=O)/C(=C\C(=O)c2cccs2)c2ccccc21,20µM*,5,20µM*,45µM*,7,50µM*
COc1cc(CNc2nc3ccccc3n2C)cc(OC)c1OC,18%[59 µM],5,4%,10%,-2,-9%
Cc1cc(CC(=O)O)c2oc(-c3ccoc3)cc(=O)c2c1,x,-5,x,-20%,x,89µM*
CCOc1ccccc1OCCN1CCC(Cc2ccccc2)CC1,16µM*,-15,56µM*,-13%,3,45µM*
CC(Oc1ccccc1)C(=O)N1CCN(Cc2cc(=O)n3nc(-c4ccccc4Cl)sc3n2)CC1 (centres undefined),35%[59 µM],x,9%,15%[57 µM],x,-15%
CC(C)(C)Cc1c(-c2cccc(Cl)c2)nc2ccc(Br)cn12,x,-5,x,x,-5,x
CC1=C(C(=O)Nc2ccc(C)cc2C)C(c2ccc([N+](=O)[O-])cc2)n2ncc(C(=O)Nc3ccc(F)cc3)c2N1 (centres undefined),-29%[59 µM],x,2%[57.1 µM],2%,x,-13%
O=C(NCc1ccc2c(c1)OCO2)c1ccccn1,0%[59 µM],-2,-6%,21%,4,-1%
CC(C)C[C@@H](CN1CCC[C@H]1CN1C(=O)C(=O)NC[C@@H]1Cc1ccccc1)N1C[C@H](Cc2ccc(O)cc2)N(CC2CCCCC2)C(=O)C1=O,x,-12,x,x,-1,x
COc1ccc(N2CCN(C(=O)c3ccc(N(C)S(=O)(=O)c4ccc(C)cc4)cc3)CC2)cc1,-4%[0.501 µM],-30,u,u,8,u
COc1cc(/C=N\NC(=O)CC#N)ccc1OC/C=C/c1ccccc1,15%,u,56µM*,33%,u,79µM*
O=C(CSc1nncn2c1cc1sccc12)Nc1ccccc1C(F)(F)F,u,x,u,27%,x,-9%
COCCn1c(-c2ccccc2)cnc1N,-11%[59 µM],-88*,u,14%,u,-24%
O=C(NNS(=O)(=O)c1ccccc1F)c1cccc(S(=O)(=O)N2CCOCC2)c1,u,12,-5%,3%,3,11µM*
Cc1ccc2nc3c(cc2c1)CN(Cc1ccco1)C(=NCC1CCCO1)S3 (centres undefined),u,-8,-9%,u,-7,56µM*
CN(C)C(=S)c1ccccc1,10µM*,0,-11%,u,3,u
CNC(=O)c1ccc(NC(=O)CN2c3cccc4cccc(c34)S2(=O)=O)cc1,45µM*,-7,0%,-3%,-14,-16%
COc1cc(OC)c(OC)cc1CNC(=O)c1cc(=O)c2ccccc2o1,8%,3,-4%,5%,-7,7%

# Screening results (PubChem)
